These results are taken from PubChem BioAssay (EPA / NIEHS).

Calls of active or inactive are those of the source. Rule for the calls: active = hit-call score of the fitted dose curve at least 0.9, where 1 is the maximum; inactive = score below 0.9.

For the experiment, the target named is Paired box protein Pax-6 (Homo sapiens) (UniProt P26367). Description: ATG_Pax6_CIS: Attagene CIS-FACTORIAL HepG2 Assay for human Paired Box 6 (PAX6) (AID 2282956). To be noted: HepG2 CIS-FACTORIAL PAX6 reporter transcription, RNA readout; actives raise or lower the signal. On the procedure: ATG_CIS is a cell-based, multiplexed-readout assay that uses HepG2, a human liver cell line, with measurements taken at 24 hours after chemical dosing in a 24-well plate.ATG_Pax6_CIS is one of 52 assay component(s) measured or calculated from the ATG_CIS assay. It is designed to make measurements of mRNA induction, a form of inducible reporter, as detected with fluorescence intensity signals by Reverse transcription polymerase chain reaction (RT-PCR) and Capillary electrophoresis technology.Data from the assay component ATG_Pax6_CIS was analyzed into 1 assay endpoint. This assay endpoint, ATG_Pax6_CIS, was analyzed with bidirectional fitting relative to DMSO as the negative control and baseline of activity. Using a type of inducible reporter, measures of mRNA for gain or loss-of-signal activity can be used to understand the reporter gene at the transcription factor-level as they relate to the gene PAX6. Furthermore, this assay endpoint can be referred to as a primary readout, because this assay has produced multiple assay endpoints where this one serves a reporter gene function. To generalize the intended target to other relatable targets, this assay endpoint is annotated to the dna binding intended target family, where the subfamily is paired box protein.
Sequence of Paired box protein Pax-6 (Homo sapiens) (P26367 whole entry, looked up): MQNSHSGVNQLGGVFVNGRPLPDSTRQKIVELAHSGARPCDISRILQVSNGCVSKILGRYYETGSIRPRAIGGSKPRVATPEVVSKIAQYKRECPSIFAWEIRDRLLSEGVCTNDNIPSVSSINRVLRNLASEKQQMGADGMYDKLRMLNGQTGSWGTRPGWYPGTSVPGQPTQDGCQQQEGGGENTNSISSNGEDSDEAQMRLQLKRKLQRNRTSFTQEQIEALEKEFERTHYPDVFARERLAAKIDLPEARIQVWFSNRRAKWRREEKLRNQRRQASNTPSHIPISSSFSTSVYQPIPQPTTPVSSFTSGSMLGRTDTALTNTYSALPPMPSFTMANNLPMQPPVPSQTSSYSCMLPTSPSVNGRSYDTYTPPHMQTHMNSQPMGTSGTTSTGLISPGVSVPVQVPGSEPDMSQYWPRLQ
Human liver HepG2 cells are transiently transfected with multiple reporter transcription units (MRTUs) in 6-well plates using FuGene 6 reagent (Roche; 3 ml FuGene/1 mg DNA). The MRTU constructs are regulated by a cis-regulating element (promoter). […] A major difference between the CIS and TRANS system is that in CIS activities of endogenous TFs are measured, whereas the TRANS assay evaluates changes in activities of exogenous, chimeric NR-Gal4 proteins. […] At the end of 24 hour incubation, total RNA was isolated using TriZol reagent (Invitrogen). The isolated RNA is then reverse-transcribed using oligo(dT) primer and Mo-MLV reverse transcriptase (Invitrogen) with DNAse I (Ambion) treatment for 30 min. The one-tenth of the produced cDNA was amplified by PCR using Taq DNA polymerase (Invitrogen) and two reporter sequence-specific primers. The PCR products were fluorescently labeled by primer extension with 6-arboxyfluorescein (6-FAM) 5'-labeled reporter sequence-specific primer (2 min at 95 C, 20 s at 68 C and 10 min at 72 C) and these products were digested with 5U of HpaI (New England Biolabs) for 2h at 37 C. The fragments were purified using Qiaquick PCR columns (Qiagen), analyzed on an ABI 3130xL genetic analyzer (Applied Biosystems) with peak positions identified by using a set of X-rhodamine (ROX)-labeled MapMarker1000 molecular weight standards (BioVentures). The raw capillary electrophoresis data was processed using Attagraph software (Attagene).
For `Cc1cc(=O)[nH]c(C(C)C)n1`, the compound was classed as inactive.

Regarding `OCC(O)CC(F)(F)C(F)(F)C(F)(F)C(F)(F)C(F)(F)C(F)(F)C(F)(F)C(F)(F)F` (stereo not given), the call was inactive.

Take `Brc1nc2ccccc2s1`: the compound was called inactive.

In the case of `Cc1cnccn1`, the compound was called inactive.

As to `O=S(=O)(O)CCC(F)(F)C(F)(F)C(F)(F)C(F)(F)C(F)(F)C(F)(F)C(F)(F)C(F)(F)F`, the call was inactive.

For the compound `O=C1c2c(O)ccc(Nc3ccc(CCO)cc3)c2C(=O)c2c([N+](=O)[O-])ccc(O)c21`, the call was inactive.

Take `O=C(O)C(F)(F)C(F)(F)C(F)(F)C(F)(F)C(F)(F)C(F)(F)C(F)F`: the outcome was inactive.

With `C=C(C)CCCC`, the outcome was inactive.

In the case of `CCN(CC)c1ccc2c(c1)Oc1cc(N(CC)CC)ccc1C21OC(=O)c2ccccc21`, the compound was called inactive.

With `Nc1cc([N+](=O)[O-])cc(Cl)c1O`, the call was inactive.

`C=CC(=O)OCC(F)(F)C(F)(F)C(F)(F)COC(=O)C=C`: the AC50 was 50 µM (active).

On to `NC(=O)C(F)(F)C(F)(F)C(F)(F)C(F)(F)C(N)=O`, for which the compound was classed as inactive.

As for `CC(=O)c1ccccc1N`, the result was inactive.

In the case of `CCc1ccc(C)nc1`, the call was inactive.

With `F[Si-2](F)(F)(F)(F)F`, the compound was classed as inactive.

Turning to `OCC1CCCO1` (stereo not given), the result was inactive.

For `c1ccc(C[P+](c2ccccc2)(c2ccccc2)c2ccccc2)cc1`, the outcome was inactive.

With `CCC(Cc1c(I)cc(I)c(N)c1I)C(=O)O` (stereo not given), the call was inactive.

Consider `O=C(Cl)C(F)(F)C(F)(F)C(F)(F)C(F)(F)C(F)(F)C(F)(F)C(F)(F)F`, for which the outcome was inactive.

Regarding `CC(=O)CCC(C)C`, the result was inactive.

For the compound `CC1=CCC(=O)O1`, the compound was called inactive.

Take `NS(=O)(=O)C(F)(F)C(F)(F)C(F)(F)C(F)(F)C(F)(F)C(F)(F)F`: the result was inactive.

As for `CC(C)Nc1ccc(NC(C)C)c2c1C(=O)c1ccccc1C2=O`, the outcome was inactive.

`CCCCCCCCCc1ccc(OCCO)cc1`: the concentration at half-maximal activity (AC50) is 24.3 µM (active).

On to `CCN(CCO)S(=O)(=O)C(F)(F)C(F)(F)C(F)(F)C(F)(F)C(F)(F)C(F)(F)C(F)(F)C(F)(F)F`, for which the result was inactive.

On to `O=c1[nH]cccc1O`, for which the result was inactive.

Consider `CC1=CC2C3C=CC(C3)C2C1C` (stereo not given), for which the outcome was inactive.

In the case of `COc1ccccc1C=O`, the compound was classed as inactive.

Take `O=C(O)C(F)(F)C(F)(F)C(F)(F)C(=O)O`: the compound was classed as inactive.

`CCCCCCCC/C=C\CCCCCCCC(=O)OCC(O)CO` (stereo not given): the compound was called inactive.

As to `CCCCCC/C=C/CCCCCCCC(=O)O`, the compound was classed as inactive.

Consider `NC(=O)C(F)(F)C(F)(F)C(F)(F)C(F)(F)C(F)(F)C(F)(F)C(F)(F)F`, for which the outcome was inactive.

Turning to `C[C@]12CC[C@H]3C(=CCc4cc(O)ccc43)[C@@H]1CCC2=O`, the call was inactive.

In the case of `Cc1cc(C)c(O)c(C(C)(C)C)c1`, the outcome was inactive.

Turning to `CC(C)CCCC(C)CCO` (stereo not given), the compound was classed as inactive.

Turning to `COC(F)(C(F)F)C(F)(F)F` (stereo not given), the call was inactive.

Regarding `C=CC(=O)OCC(F)(F)C(F)(F)C(F)(F)C(F)(F)C(F)(F)C(F)(F)C(F)(F)C(F)F`, the compound was called inactive.

Turning to `CC(O)C#CC(C)O` (stereo not given), the AC50 was 81.3 µM (active).

Turning to `CCOC(C=C(C)CCC=C(C)C)OCC`, the call was inactive.

Regarding `OCCCCC(F)(F)C(F)(F)C(F)(F)C(F)(F)F`, the compound was called inactive.

By AC50 is commonly meant the midpoint of the concentration-response curve, whichever way the signal moves.
